Assay results published in PubChem BioAssay AID686978 (National Center for Advancing Translational Sciences (NCATS), 2013).
Among all 420,000 compounds or so, about 64,000 (15%) were called active. Roughly 27% stayed inconclusive and do not appear here. Not all results are given here. Values without a mark were called inactive. The call rests on the fitted dose curve; in most records, active means well fitted inhibition curve with a large enough effect; inconclusive means small, poorly fitted or top-dose-only effect; inactive means flat fitted curve, though single readings scatter.

Test: qHTS for Inhibitors of human tyrosyl-DNA phosphodiesterase 1 (TDP1): qHTS in cells in absence of CPT; further: nearly all actives have a fitted effect of over 55% in size
Conditions: DT40 Tdp1-/- hTDP1 cells, no CPT, ATP luminescence, 48 h; activity change, negative = growth inhibition: at 46.2 µM (top of the series)
Summary of the method: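 No-CPT arm: Tdp1-/-;hTDP1 DT40 cells (400/well) plus compounds, incubated ≥48 hr at 37 °C. Readout CellTiter-Glo luminescence.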
On the % scale 0 is the no-effect control and ±100 the full control effect; potency means the concentration at half of the fitted maximal effect.

SMILES	activity change, negative = growth inhibition [%]	Potency
CCCCNc1c(-c2cccc(Sc3ccc(OC)cc3)c2)nc2ccccn12		20.6 µM (active)
CCOC(=O)c1c(NC(=O)/C(C#N)=C/c2ccccc2)sc2c1CCC2	8.89	
Cc1ccc(S(=O)(=O)N2CCN(C(=O)c3cc(S(=O)(=O)N4CCOCC4)ccc3F)CC2)cc1	-16.8	
Cc1noc(C)c1C(=O)OC(C)C(=O)Nc1ccc2c(c1)OCO2 (stereo not drawn)	-20.5	
Cc1noc(C)c1C(=O)NCCc1ccc(S(N)(=O)=O)cc1	7.32	
CCOC(=O)c1c(NC(=O)CNC2CCCc3ccccc32)sc(C(N)=O)c1C (stereo not drawn)		16.4 µM (active)
Nc1ccccc1N		7.7 µM (active)
O=C(NCCC1CCCCN1S(=O)(=O)c1ccccc1)C(=O)NCC1CCCO1 (stereo not drawn)	4.61	
O=C(NCCCn1ccnc1)c1cc(Br)c(Br)s1	-7.52	
CCOC(=O)C1(Cc2cccc(OC)c2)CCN(Cc2csc(C(C)=O)c2)CC1		13 µM (active)
COCCNC(=O)C(c1ccc(C)o1)N(Cc1ccccc1)C(=O)Cn1nnc2ccccc21 (stereo not drawn)	-18.4	
COc1ccc(CCN(C)CCN2C(=O)c3ccccc3C2=O)cc1OC	-23.2	
O=C(NNC(=S)Nc1ccc(F)cc1)[C@H]1C[C@@H]1c1ccccc1	-21.6	
OCC(CO)(CO)NCc1ccc(-c2ccccc2)cc1	-20.5	
Cn1c(=O)c2c(nc(NCc3ccccc3)n2CC(N)=O)n(C)c1=O	-17.3	
O=C(CCC(=O)N/N=C/c1ccc(Br)o1)N/N=C/c1ccc(Br)o1	1.16	
COCCNC(=O)c1ccc2c(c1)N=C(C)c1cc(C)ccc1S2		0.461 µM (active)
COc1cccc(NC(=O)c2ccc(Cn3cc([N+](=O)[O-])cn3)o2)c1	-26.5	
COc1ccc(CN2CCN(Cc3cn(C)nc3-c3ccccc3)CC2CCO)c(C)c1C (stereo not drawn)		18.4 µM (active)
CSCCC(NS(=O)(=O)c1ccc(C)cc1)C(=O)N1CCCC1 (stereo not drawn)	-3.98	
COc1cccc(OC)c1C(=O)Nc1sc2c(c1C(N)=O)CCCC2	-1.68	

SMILES	activity change, negative = growth inhibition [%]	Potency
CC(C)NC(=O)CCCn1c(=S)[nH]c2cc3c(cc2c1=O)OCO3	-20.5	
COc1ccc(C2CC(c3cccs3)=NN2C(=O)CCC(=O)O)cc1OC (stereo not drawn)	3.1	
CC(C)NC(=O)C(=O)NCCCOC(C)C	-0.626	
COCC1CCCCN1C(=O)c1cc(COc2ccc(C)c(C)c2)on1 (stereo not drawn)		20.6 µM (active)
COc1ccc(C2(Nc3cccc(F)c3)C(=O)c3ccccc3C2=O)cc1	5.13	
CC(C)CN1CCC1(C)C(=O)Nc1ccc(OC(F)F)cc1 (stereo not drawn)	-27.1	
CC1(C)Cc2ccccc2-c2c[nH]c(=O)n21	-10.5	
O=C(CSc1nccn1-c1ccc(F)cc1)Nc1cccc2ccccc12		14.6 µM (active)
CC(=O)Nc1ccc(Nc2nc3c(S(=O)(=O)c4ccc(C)c(C)c4)nnn3c3ccccc23)cc1	-7.06	
C=CCOc1cccc(C2C(C(=O)c3ccc(C)o3)=C(O)C(=O)N2CCCn2ccnc2)c1 (stereo not drawn)	15.9	
CCN1CCC(=NNC(=O)c2ccc(C)c([N+](=O)[O-])c2)CC1	-6.49	
CCC(=O)c1ccc(OCC(=O)OCC(=O)N2CCc3ccccc3C2)cc1	-16.3	
Cc1ccc(C(=O)OC(C)CN2CCOCC2)cc1 (stereo not drawn)	-22	
O=C(Nc1cccnc1)c1cc(Cl)ccc1Cl	14.2	
Cc1cccc(C(=O)Nc2ccc(C(=O)/C=C/c3cccs3)cc2)c1		16.4 µM (active)
CC(C)(C)Nc1c(N)c(=O)oc2ccccc12	-10.6	
CCC1Nc2ncnc(N3CCN(c4ccccc4)CC3)c2N(Cc2ccc(Cl)cc2)C1=O (stereo not drawn)		20.6 µM (active)
CC(C)c1ccc(NC(=O)c2cc(S(=O)(=O)N3CCc4ccccc4C3)ccc2F)cc1	-28.2	
CC(C)n1c(O)c(N=Nc2ccccn2)c2ccccc21	-8.18	
COc1ccc(CCNCc2c(-c3ccccc3)n(C)c3ccccc23)cc1		16.4 µM (active)
Cn1c(=O)c2c(n3c4ccccc4nc13)NC(=O)CC2c1cccc(Cl)c1 (stereo not drawn)	-26.7	

SMILES	activity change, negative = growth inhibition [%]	Potency
Cc1nc(Cl)c2oc3ccccc3c2n1	10.8	
CCC(c1nnnn1C1CCCC1)N(Cc1cccs1)Cc1cc2cccc(C)c2[nH]c1=O (stereo not drawn)		18.4 µM (active)
CCOC(=O)c1c(NC(=O)COc2cc(C)ccc2C(C)C)sc(C)c1C	-16.8	
CCOC(=O)CSc1nnc(NC(=O)c2cccc(S(=O)(=O)N3CCCCC3)c2)s1	-1.98	
CCOC(=O)c1ccc(COC(=O)c2cc(=O)[nH]c3ccccc23)o1	5.73	
CCOc1ccc(NC(=O)CC2C(=O)N(c3ccccc3)C(=O)N2CCOC)cc1 (stereo not drawn)	0.538	
CC(=O)Nc1ccc(Oc2ccc3c(c2)C(=O)NC3=O)cc1	6.04	
Cc1ccccc1C(=O)O	-0.573	
COc1cc(-c2noc(-c3ccc(N4CCCC4)c([N+](=O)[O-])c3)n2)cc(OC)c1OC	-8.7	
C[N+]1(CC(=O)c2cccs2)CCOCC1	-7.74	
COC(=O)C1=C(NC(=O)C(C)(C)C)CCS1	-2.33	
Cc1c(NC(=O)COC(=O)/C=C/c2cccc(F)c2)c(=O)n(-c2ccccc2)n1C	-19.5	
CCOC(=O)N1CCN(CCC(=O)Nc2ccccc2)CC1	-12.8	
O=C(CSc1nnnn1C1CCCC1)N1CCCCC1	-4.85	
CC(C)C(=O)Nc1cccc(NC(=O)c2ccc([N+](=O)[O-])cc2Cl)c1	-16.9	
Cc1cc(C)c(S(=O)(=O)N2C=CC(C(F)(F)F)=NCC2)c(C)c1	-29.9	
CCCOc1ccc(C2c3c(oc4cc(C)c(C)cc4c3=O)C(=O)N2CCCN2CCOCC2)cc1 (stereo not drawn)	-19.8	
COCCCNc1nc2ccccc2nc1NS(=O)(=O)c1ccc(F)cc1	-1.47	
COc1ccc(-c2cc(C(F)(F)F)nc(SCC(=O)Nc3ccc4c(c3)OCO4)n2)cc1OC	0.966	
CN(C)S(=O)(=O)N1CCC(Oc2cccc(C(=O)NCCCC3CCCC3)c2)CC1		7.31 µM (active)
CCOC(=O)C1(S(=O)(=O)c2ccc(Cl)cc2)CCN(Cc2ccccc2)CC1	-22	
